Assay outcomes from PubChem.
Only some compounds are listed: those with a hit (about 3.4% of all), similar ones and a draw of the others.
TEAD-YAP block: TEAD-YAP interaction inhibition, primary screen, TEAD-YAP interaction inhibitor project, luminescence, HEK-TIYL cells. 1.4% of 640,000 active. inhibition, % at 9.12 µM. TEAD-Gal4/YAP UAS-luciferase luminescence; in the data active means inhibition above about 32%;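 further: 0% = median of test compound wells and 100% = reference inhibitor wells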
MITF primary: MITF inhibitors, primary screen, biochemical, AlphaScreen, human; 0.91% of 650,000 active; inhibition, % at 2.6 µM; Microphthalmia-associated transcription factor (Homo sapiens), O75030; AID 1259374, 2018; AlphaScreen MITF homodimerization, bead proximity signal; in the data active means inhibition above about 50%;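 further: 0% = vehicle wells with protein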
FBW7 act: FBW7 E3 ligase activators, primary screen, biochemical, AlphaScreen, human; AlphaScreen FBW7–phospho-cyclin E peptide binding, activator screen; normalized activity (activation), % at 26.1 µM; 0.13% of 650,000 active; AID 1259310, 2017; in the data active means normalized activity above about 1.9%;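 further: purified mutant Fbw7 with reduced substrate affinity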
GPR151 ag: activators of human GPR151, primary screen, cell-based, PathHunter beta-arrestin, luminescence. activation, % at 11.2 µM. 1% of 650,000 active. PathHunter beta-arrestin GPR151 cells; in the data active means activation above about 4.9%;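 further: 0% = median of compound wells and 100% = cells with positive control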
Target sequence (Q8TDV0 whole entry, looked up): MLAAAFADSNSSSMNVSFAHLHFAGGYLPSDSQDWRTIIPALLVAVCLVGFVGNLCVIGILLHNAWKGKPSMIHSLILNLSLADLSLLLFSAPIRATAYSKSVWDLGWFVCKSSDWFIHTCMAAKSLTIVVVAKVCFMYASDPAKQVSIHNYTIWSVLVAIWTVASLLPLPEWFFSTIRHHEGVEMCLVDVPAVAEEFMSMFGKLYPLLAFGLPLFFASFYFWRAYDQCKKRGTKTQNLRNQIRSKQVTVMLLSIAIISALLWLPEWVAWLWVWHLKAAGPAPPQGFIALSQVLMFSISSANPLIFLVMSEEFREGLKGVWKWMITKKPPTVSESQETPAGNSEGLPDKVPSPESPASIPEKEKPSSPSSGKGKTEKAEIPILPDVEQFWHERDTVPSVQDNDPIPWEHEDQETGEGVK
MITF confirm: MITF inhibitors, retest of hits, confirmation, biochemical, AlphaScreen, triplicate; shares compounds with MITF primary; AlphaScreen MITF homodimerization, biotin/His-MITF beads; inhibition, % at 2.6 µM; 16% of 4,700 active;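 active means inhibition above a cutoff derived from the DMSO control wells, cut at about 28% in these data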;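 further: 0% = MITF dimer wells with DMSO only; inhibitors lower the bead chemiluminescence by keeping MITF from dimerizing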
AlphaScreen DR: AlphaScreen optical interference compounds, dose response, counter-screen, biochemical, HTS. shares compounds with MITF primary. AlphaScreen optical interference counterscreen, cell-free. IC50, µM. 6% of 480 active. AID 1259373, 2018; call rule not given here
AlphaScreen intf2: AlphaScreen optical interference compounds, counter-screen for MITF inhibitor project, biochemical, triplicate; shares compounds with MITF primary; LysRS AlphaScreen counterscreen, signal interference; inhibition, % at 2.6 µM; 7.6% of 4,700 active;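 active means inhibition above a cutoff derived from the DMSO control wells, cut at about 30% in these data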
An asterisk follows results filed as active; · = no result shown.

SMILES	TEAD-YAP block	MITF primary	FBW7 act	GPR151 ag	MITF confirm	AlphaScreen intf2	others
O=C(CSc1nc2ccccc2c(=O)n1Cc1cccs1)c1ccccc1	-3	8	0	-1	·	·
Clc1cc(Br)ccc1OCCCCN1CCNCC1	14	56*	0	0	-13	3
O=C(C1CCN(Cc2cccc(O)c2)CC1)N1CCN(c2ccccc2F)CC1	4	76*	1	0	-9	-8
CCOc1ccc(CN2CCN(Cc3ccc(OCC)cc3)CC2)cc1	9	51*	0	1	-1	-4
CCOC(=O)C1CCCN(c2ncnc3scc(-c4ccccc4)c23)C1 (configuration not stated)	-19	4	0	1	·	·
Cc1ccnc(NC(c2ccc(C(C)(C)C)cc2)c2ccc3cccnc3c2O)c1 (configuration not stated)	19	-9	0	0	·	·
CCOc1ccccc1OCCOCCN1CCN(Cc2ccccc2)CC1	5	85*	0	1	17	20
C=CCNc1nc(-c2ccccn2)nnc1-c1ccccc1	-5	70*	-1	3	69*	100*
CCOC(=O)c1c(NC(=O)CSc2nnc(CNC(=O)c3cccc(C)c3)n2-c2cccc(C)c2)sc2c1CCCC2	2	-8	0	2	·	·
CSc1ccc(Cc2nnc(NC(=O)C34CC5CC(CC(C5)C3)C4)o2)cc1	11	52*	0	-1	-9	19
CS(=O)(=O)Nc1ccc(-c2nnc(SCC(=O)Nc3ccccc3Cl)o2)cc1	-27	-5	0	1	·	·
c1ccc(OCc2nnc3sc(-c4cccnc4)nn23)cc1	1	64*	0	1	7	14
Cn1nc(Oc2ccc(-c3ccccc3)cc2)c(=O)n(C)c1=O	-9	80*	0	-1	16	9
COc1ccc(NS(=O)(=O)c2ccc(NC(=O)CCC(=O)O)cc2)cc1	-18	-5	1	-2	·	·
CCOc1ccc(CN2CCN(C3CCC(C)CC3)CC2)cc1 (configuration not stated)	3	71*	0	0	3	9
COC(=O)C1=C(C)NC(C)=C(C(=O)OC)C1c1ccc(Br)cc1	-7	-3	0	0	·	·
Fc1ccccc1C1CCN(Cc2ccncc2)CC1	3	70*	0	0	5	12
Cc1ccc(C(C)C)c(OCCNCc2ccco2)c1	-5	55*	0	-1	5	9
CCN1CCN(CCCOc2ccccc2OCc2ccccc2)CC1	-9	69*	0	-2	15	6
O=C(O)c1c(CNC2CCCc3ccccc32)c2ccccc2n1Cc1ccccc1 (configuration not stated)	9	-2	0	4	·	·
CC1CCC(N2CCN(Cc3ccc(F)cc3)CC2)CC1 (configuration not stated)	-3	34	0	0	·	·
COc1ccc(N2C(=O)NC(=O)/C(=C/c3ccc(OC)c(OCC(N)=O)c3)C2=O)cc1	14	11	0	1	·	·
CCN(CC)CCCN1C(=O)C2C(C(=O)Nc3ccc(C(C)C)cc3)C3C=CC2(O3)C1C(=O)NC1CCCCC1C (configuration not stated)	5	-8	0	0	·	·
CCOc1ccc(Nc2nc(C)nc3sc4c(c23)CCCC4)cc1	0	2	0	0	·	·
C=CCNc1oc(COc2ccc(Cl)cc2Cl)nc1C#N	1	8	0	0	·	·
SMILES	TEAD-YAP block	MITF primary	FBW7 act	GPR151 ag	MITF confirm	AlphaScreen intf2	others
COc1ccccc1CNCc1c(C(=O)O)n(Cc2cc(C)ccc2C)c2ccccc12	2	-6	0	-1	·	·
CCCCCCN(CCCCCC)CC(=O)Nc1c2c(nc3ccccc13)CCC2	-3	71*	0	1	21	17
CN1CCN(c2ccc(-c3ccccc3C=O)cn2)CC1	-4	-1	-1	0	·	·
CNc1cc(N2CCN(S(=O)(=O)c3ccccc3)CC2)ccc1[N+](=O)[O-]	5	2	0	1	·	·
CCOC(=O)C1CCN(C(=O)C2CCN(Cc3ccc(OCC)cc3)CC2)CC1	14	53*	0	0	11	11
CCS(=O)(=O)N1CCN(Cc2ccc(OCc3ccccc3)c(OC)c2)CC1	0	51*	0	1	14	10
CCn1c2ccccc2c2cc(CN3CCN(Cc4ccc(SC)cc4)CC3)ccc21	12	63*	0	-1	13	19
O=C(NCCSc1ccccc1)c1cccnc1	-38	77*	0	0	-1	-3
COc1ccc(-c2cc3ccccc3n2CC(O)CNCc2ccco2)cc1 (configuration not stated)	-12	71*	1	-1	2	2
COc1ccc(CN2CCN(Cc3ccco3)CC2)cc1	-21	71*	0	-1	9	9
O=C(c1ccccc1Br)N1CCN(c2ccccn2)CC1	-5	-1	0	2	·	·
COc1ccc(CN2CCN(Cc3cccc(OC)c3OC)CC2)cc1	-6	75*	0	-1	9	12
Cc1cc(C)c2nc(/N=C/c3cc([N+](=O)[O-])cc([N+](=O)[O-])c3O)sc2c1	-10	-9	0	0	·	·
CN1CCN(CC(=O)Nc2ccc(N3CCCCCC3)cc2)CC1	-3	55*	0	0	-13	37*
O=C(/C=C/c1ccc(Cl)cc1)N1CCN(Cc2ccc3c(c2)OCO3)CC1	-1	13	0	1	·	·
CCCS(=O)(=O)c1c(S(=O)(=O)CCC)c2cc(-c3ccncc3)ccn2c1C(=O)c1ccc(C)cc1C	-3	8	0	1	·	·
CCCC(=O)NCc1ccc(OC)cc1	-15	-2	0	1	·	·
CC(C)CC(=O)N1CCN(C2CCC(C)CC2)CC1 (configuration not stated)	2	59*	0	-2	-2	12
O=C(O)CNc1nc2ccccc2s1	11	32	1	-2	·	·
Cc1cc(C)c(OCCOCCN2CCNCC2)c(C)c1	-1	10	0	-1	·	·
Cc1ccc(CN2CCc3c(nc(N4CCCCC4C)[nH]c3=O)C2)o1 (configuration not stated)	9	19	1	0	·	·
